Results reported in ChEMBL document CHEMBL1157539, “Thousands of chemical starting points for antimalarial lead identification” (Nature, 2010).

Each molecule was assayed on HepG2 (assay: GSK_TCMDC: Percent inhibition of human HepG2 cell line. Test compounds present at 10uM.).
Type: functional

**Q.** `O=C(Nc1ccc2ccccc2c1)N(CCCn1ccnc1)Cc1csc(-c2ccc(CNCc3ccccc3)cc2)n1.O=C(O)C(F)(F)F` was tested. Which Inhibition did it give?
**A.** The Inhibition was 10%.

**Q.** `CCCCNCc1ccc(-c2nc(CN(CCCn3ccnc3)C(=O)Nc3ccc(CC)cc3)cs2)cc1.O=C(O)C(F)(F)F` was tested. Which Inhibition did it give?
**A.** The Inhibition was 21%.

**Q.** How did the Inhibition turn out when `CCNc1cc(C)nc(Nc2ccc(NC(=O)c3ccco3)cc2)n1` was run?
**A.** The Inhibition was 24%.

**Q.** With `CCN(CC)CCN(CCCc1ccc(-c2ccc(C(F)(F)F)cc2)cc1)C(=O)Cn1c(CCc2cccc(F)c2F)nc(=O)c2ccccc21.O=C(O)C(O)C(O)C(=O)O` as the molecule, how does the Inhibition read?
**A.** Its Inhibition is 37%.

**Q.** `COc1ccc(OC)c(C=NNc2nc3ccccc3[nH]2)c1` was tested. Which Inhibition did it give?
**A.** Its Inhibition is 0%.

**Q.** Which Inhibition does the source give for `COc1ccc(CC2(c3ccc(F)cc3)N=C(N)N(CCCc3cccnc3)C2=O)cc1.O=C(O)C(F)(F)F` (stereo not drawn) here?
**A.** The Inhibition was 12%.

**Q.** How did the Inhibition turn out when `Br.Cc1cc(F)ccc1Nc1nc(N(C)c2ccccc2)c2cccc(O)c2n1` was run?
**A.** The Inhibition was 38%.

**Q.** Which Inhibition does the source give for `O=C(Nc1cccc(-c2ccc(-c3nc4ccccc4[nH]3)s2)c1)c1ccncc1` here?
**A.** The Inhibition was 67%.

**Q.** With `CCOC(=O)c1ccc(NC(=O)Nc2ccc(-c3cccc(-c4nc5ccccc5[nH]4)c3)cc2)cc1` as the molecule, how does the Inhibition read?
**A.** Its Inhibition is 94%.

**Q.** With `Cl.O=C(OCC1CCN(Cc2ccccc2)C1)c1ccc(Cl)cc1` (stereo not drawn) as the molecule, how does the Inhibition read?
**A.** The Inhibition was 0%.

**Q.** With `CN1CCN(CCCN(Cc2cccc(-c3ccc(CNCc4ccc5c(c4)OCO5)cc3)c2)C(=O)Nc2ccccc2)CC1.O=C(O)C(F)(F)F` as the molecule, how does the Inhibition read?
**A.** The Inhibition was 39%.

**Q.** Which Inhibition does the source give for `COc1cc2c(cc1C(F)(F)F)N(C(=O)Nc1cc(F)cc(-c3cccnn3)c1)CC2` here?
**A.** The Inhibition was 21%.

**Q.** `O=C(Cc1cccs1)NCC(c1ccccc1Cl)c1c[nH]c2ccccc12` (stereo not drawn) was tested. Which Inhibition did it give?
**A.** Its Inhibition is 12%.
